The text below walks through data of PubChem BioAssay AID624459 (National Center for Advancing Translational Sciences (NCATS), 2012).

The structures appear in SMILES notation. Active and inactive are the calls of the source. No rule for the calls is given here.

The assay in a line: HTS Assay for Allosteric Antagonists of the Human D2 Dopamine Receptor: Hit Validation in Parental Cell Line.

With `NCCc1ccc(O)c(O)c1`, the outcome was inactive.
